Bioassay records (PubChem BioAssay)
An excerpt weighted towards active compounds, which were near 4.2% of everything screened.
ssDAF12 agonist: activators of S. stercoralis DAF-12 nuclear receptor | HEK293 ssDAF-12/GRIP1 lit1-tk-luc reporter, luminescence; % of 3 µM dafachronic acid response | activation, % at 6.8 µM | 1% of 370,000 active;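 active = activation above the mean over all tested compounds plus 3 SD, cut at about 0.9% in these data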;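 also: 0% = DMSO-only wells and 100% = 3 µM delta7-dafachronic acid wells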
hgDAF-12 ag: agonists of H. glycines DAF-12 nuclear receptor. HEK293 GAL4-hgDAF12 UAS-luciferase reporter, agonist luminescence; normalized to butyrate control. activation, % at 6.8 µM. 1.8% of 370,000 active;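 active = activation above a cutoff set at the mean of all screened compounds plus 3 SD, cut at about 10% in these data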;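 also: 0% = DMSO wells and 100% = sodium butyrate wells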
DAX1 inh: blocks DAX1 repression of SF-1 activated StAR promoter; HEK293T StAR-luciferase reporter, SF-1/DAX-1 repression relief; inhibition, % at 6.8 µM; 1.1% of 370,000 active; AID 652010;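 active = inhibition above the mean over all tested compounds plus 3 SD, cut at about 3.6% in these data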;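 also: 0% = DAX-1 cells with DMSO and 100% = cells lacking DAX-1 with DMSO; higher inhibition means more luminescence from relief of DAX-1 repression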
esBAF inh: SWI/SNF esBAF complex inhibition. mouse ES cells, Bmi1-luciferase knock-in reporter, 24 h; 100% = twice the neutral-well signal. reporter increase, % at 12.5 µM. 2% of 350,000 active. AID 602393; in the data active = activation above about 40%; inconclusive = no clear call, values can overlap the other calls;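 also: 0% = median of the plate's neutral control wells and 100% = double that signal; a rise in the Bmi1 reporter signal indicates esBAF inhibition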
Wnt act: Wnt/beta-catenin pathway activation | Wnt/beta-catenin reporter cell assay, activator, plate reader | activation, % at 9.35 µM | 1.2% of 300,000 active | AID 743398; in the data active = activation above about 30%, passing the limit was not always enough; inconclusive = no clear call, values can overlap the other calls;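 also: 0% = neutral control wells and 100% = positive control wells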
hcDAF-12 act: activates DAF-12 receptor from parasite H. contortus; AID 652067; 1.4% of 370,000 active; activation, % at 6.8 µM; HEK293 hcDAF-12 lit1-tk-luc reporter, luminescence; 0% DMSO, 100% Δ7-dafachronic acid;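 active = activation above the mean of all tested compounds plus 3 SD, cut at about 5.5% in these data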;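 also: 100% = response to 3 µM Δ7-dafachronic acid high control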
Active calls of the source: *; ? = inconclusive; . = no result given.

SMILES	ssDAF12 agonist	hgDAF-12 ag	DAX1 inh	esBAF inh	Wnt act	hcDAF-12 act
N/C(=N\OC(=O)C1CCCCC1)c1ccc(Br)cc1	0	1	0	66*	25	-1
COc1ccc(OCCSc2nc(N)cc(N)n2)cc1	-1	3	3	67*	2	1
COc1cccc(-c2cn3nc4c(nc3n2)CCCC4)c1	.	.	.	-83	.	.
COc1ccc(NC(=O)c2coc(C)c2)cc1	0	7	1	74*	10	2
COc1cc(C)ccc1OCCOc1ccccc1Cl	-1	6	1	77*	.	1
CO[C@H]1CN(C)C(=O)c2ccc(NS(C)(=O)=O)cc2OC[C@@H](C)N(Cc2cncnc2)C[C@H]1C	.	.	.	7	.	.
CCC1(C)NC(C(=O)O)Cc2c1[nH]c1ccccc21 (stereo not given)	1.7*	2	0	-9	0	4
NNc1ncnc2c1cnn2-c1ccccc1	0	2	0	.	.	2
COc1ccc(/C=C/C(=O)c2ccc[nH]2)cc1OC	0	2	1	53*	6	2
CC(C)(C)C(=O)Nc1nc2cc3c(cc2s1)OCO3	-1	10	1	29	42*	0
COCC(=O)Nc1ccc2c(c1)C(=O)N(C)C[C@H](OC)[C@@H](C)CN(C(=O)c1cccnc1)[C@H](C)CO2	.	.	.	-5	.	.
O=C(COc1ccc(S(=O)(=O)N2CCOCC2)cc1)NCc1ccco1	1.6*	0	0	-7	-1	-2
COCCNC(=O)C[C@H]1CC[C@@H]2[C@@H](COc3ccc(NC(=O)c4cnccn4)cc3C(=O)N2C)O1	.	.	.	-1	.	.
O=C(CSc1nc2ccc(NC(=O)c3ccccc3C(=O)O)cc2s1)Nc1ccc(F)c([N+](=O)[O-])c1	0	3	0	0	35*	0
C[C@@H]1CN([C@@H](C)CO)C(=O)c2cccc(NC(=O)Nc3ccc4c(c3)OCO4)c2O[C@H]1CN(C)Cc1ccc(Cl)c(Cl)c1	.	.	.	55*	.	.
CCc1ccc(N2C(=O)Cc3c2nc(N)c(C#N)c3N)cc1	0	9	1	53*	15	5
Cc1ccnc(NC(=O)Nc2ccc(Br)cc2Cl)c1	0	9	3	.	39*	1
Cc1cc(=O)[nH]c(N/N=C/c2c(C)nn(-c3ccccc3)c2Cl)n1	-2	0	-2	2	-2	-3
O=C(/C=C/c1ccccc1)Nc1cccc(C(=O)NCCCc2ccccc2)c1	-1	3	-3	43*	3	2
O=C(CSc1nc2ccccc2s1)NC(=O)NCc1ccco1	1.4*	2	0	2	2	5
O=Cc1cccc(OCc2cccc3ccccc23)c1	-1	6	1	66*	10	0
CCOC(=O)N1CCC(Nc2c(-c3ccc(C)cc3)c(=O)c2=O)CC1	3.5*	-2	0	-7	.	0
CC(C)(C)n1ncc2c(=O)n(CC(=O)Nc3ccc(Cl)cc3)cnc21	-1	0	0	2	.	-2
CO[C@@H]1CN(C)C(=O)c2cc(NC(=O)C3CC3)ccc2OC[C@@H](C)N(CC2CCOCC2)C[C@@H]1C	.	.	.	-1	.	.
N#C/C(=C\c1cccs1)C(=O)Nc1nccs1	0	9	2	119*	56*	2
SMILES	ssDAF12 agonist	hgDAF-12 ag	DAX1 inh	esBAF inh	Wnt act	hcDAF-12 act
O=C(NCC[C@@H]1CC[C@H](NC(=O)c2ccc3c(c2)OCO3)[C@@H](CO)O1)Nc1cc(F)ccc1F	.	.	.	1	.	.
O=C(NC1CCCCCCC1)c1cc(F)c(F)cc1Cl	0	8	2	.	-2	2
Cc1cc2nc(-c3ccc(SCC(=O)N4CCOCC4)nc3)[nH]c2cc1C	-2	2	-1	34	.	0
CCNC(=O)C[C@@H]1CC[C@@H]2[C@H](COc3ccc(NC(=O)Nc4ccc(C)cc4)cc3C(=O)N2C)O1	.	.	.	4	.	.
S=C(NCc1ccco1)N1CCN(Cc2ccco2)CC1	-1	-1	0	0	-3	0
CCOC(=O)CCC(=O)N1CCNC(=O)C1	-2	0	0	-5	-1	5.6*
C[C@@H]1CN([C@H](C)CO)C(=O)Cc2cc(NS(=O)(=O)c3ccc(F)cc3)ccc2O[C@@H]1CN(C)Cc1ccc(C(=O)O)cc1	.	.	.	-1	.	.
CN=c1scc(C)n1/N=C/c1ccc2c(c1)OCO2	0	11*	5.6*	.	.	9.6*
COc1ccc(-c2nc(-c3ccc(NC(=O)c4ccc(Br)o4)cc3)no2)cc1OC	-1	2	1	.	.	2
CCOc1ccc(/C=C/C(=O)N2CCOCC2)cc1OC	-1	-1	0	-4	2	0
C[C@@H]1CN([C@H](C)CO)C(=O)c2c(c3ccccc3n2C)-c2ccccc2CO[C@H]1CN(C)C(=O)Nc1ccc2c(c1)OCO2	.	.	.	81*	.	.
C#CCOC(=O)CCCC(=O)Nc1ccccc1OC	-1	2	0	0	50*	-1
NCCNC(=O)c1c(NC(=O)c2ccccc2)sc2c1CCCC2	0	9	0	68*	1	5
CN=C1S/C(=C/c2cn(CC(=O)OC)c3ccccc23)C(=O)N1C	1.7*	2	-1	.	1	3
C[C@H](CO)N1C[C@H](C)[C@@H](CN(C)C(=O)CCC(F)(F)F)OCCCC[C@H](C)Oc2ccc(NC(=O)c3ccccc3)cc2C1=O	.	.	.	2	.	.
CCCNC(=O)N1C[C@@H]2[C@H](c3ccccc31)[C@@H](CO)N2C(=O)Nc1ccccc1F	.	.	.	-3	.	.
O=C1OC(c2ccccc2)=C/C1=C/N1CCCCC1	-1	0	0	84*	2	-1
CC(C)CC#Cc1cnc2c(c1)C(=O)N([C@H](C)CO)C[C@H](C)[C@H](CN(C)C(=O)c1ccccc1F)O2	.	.	.	-1	.	.
C[C@@H]1CN([C@@H](C)CO)C(=O)c2cc(NC(=O)Nc3ccc4c(c3)OCO4)ccc2O[C@@H](C)CCCCO[C@@H]1CN(C)C(=O)Cc1ccccc1	.	.	.	-2	.	.
COc1cccc(C(=O)N/N=C(\C)CC(=O)Nc2ccc(N(C)C)cc2)c1	-1	6	0	23	6	3
Cc1ccccc1-c1nnc(SCc2ccccc2)o1	0	3	0	63*	.	3
O=C(N/N=C/c1ccc(Cl)cc1Cl)c1ccncc1	-1	3	-1	36	-3	-2
CN(C)S(=O)(=O)c1cccc(NC(=O)c2cc3ccccc3o2)c1	-1	2	0	50*	.	-1
CC(C)C#Cc1cnc2c(c1)C(=O)N([C@@H](C)CO)C[C@@H](C)[C@H](CN(C)C(=O)Cc1ccccn1)O2	.	.	.	-1	.	.
CCOc1ccccc1-c1ccc2nccn2c1	-1	1	0	-6	-2	0
c1ccc(CSc2nnc(-c3c[nH]c4ccccc34)o2)cc1	0	6	1	53*	11	0
